Experimental data taken from the supplement of paper PMC10849652.
About 7,900 targets were measured; listed, in parts, are those with a hit and a random draw of the rest. About 0.6% of all pairs of compound and target were hits.

compound: c1cn2cc(-c3ccc4cn[nH]c4c3)nc(Nc3ccc(N4CCOCC4)cc3)c2n1 [entospletinib]; assay: log2 fold change, soluble protein after heating vs DMSO (PISA); higher = thermal stabilisation; K562 cells, 10 uM, 30 min; active = over 0.2 and 3.5 SD of the protein, either way, in both replicates (recomputed)
Outline: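 K562 cells at 2×10^6 cells/mL were exposed to 10 μM compound for 30 min, then aliquots were heated for 3 min across 48°C-58°C, pooled, and extracted in PBS containing 0.5% NP-40 at 4°C. The supernatant after 21,000xg for 90 min was taken as soluble protein and measured by TMTpro 16plex LC-MS/MS with channel sums equalised. Thermal stability is reported relative to control samples, with values from duplicates. Fold changes are given on a log2 scale.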

Sequence of UniProt P27694 (P27694 whole entry, looked up): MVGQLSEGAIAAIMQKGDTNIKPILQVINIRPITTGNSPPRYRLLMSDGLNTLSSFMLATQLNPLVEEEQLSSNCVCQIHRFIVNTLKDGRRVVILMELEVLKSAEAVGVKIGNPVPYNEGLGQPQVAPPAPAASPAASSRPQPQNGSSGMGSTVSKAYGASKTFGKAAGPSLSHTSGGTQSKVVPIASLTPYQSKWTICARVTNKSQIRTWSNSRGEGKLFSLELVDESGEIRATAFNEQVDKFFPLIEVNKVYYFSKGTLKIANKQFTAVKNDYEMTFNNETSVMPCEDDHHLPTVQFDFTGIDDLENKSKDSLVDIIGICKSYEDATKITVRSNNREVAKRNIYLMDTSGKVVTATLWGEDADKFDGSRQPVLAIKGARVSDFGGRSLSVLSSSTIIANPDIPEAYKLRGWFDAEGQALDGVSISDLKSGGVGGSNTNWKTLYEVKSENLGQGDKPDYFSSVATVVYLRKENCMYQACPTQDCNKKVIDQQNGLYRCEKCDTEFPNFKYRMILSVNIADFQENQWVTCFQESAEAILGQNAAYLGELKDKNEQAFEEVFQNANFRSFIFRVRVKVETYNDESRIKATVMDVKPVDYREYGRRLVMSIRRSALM
Sequence of UniProt Q15050 (Q15050 whole entry, looked up): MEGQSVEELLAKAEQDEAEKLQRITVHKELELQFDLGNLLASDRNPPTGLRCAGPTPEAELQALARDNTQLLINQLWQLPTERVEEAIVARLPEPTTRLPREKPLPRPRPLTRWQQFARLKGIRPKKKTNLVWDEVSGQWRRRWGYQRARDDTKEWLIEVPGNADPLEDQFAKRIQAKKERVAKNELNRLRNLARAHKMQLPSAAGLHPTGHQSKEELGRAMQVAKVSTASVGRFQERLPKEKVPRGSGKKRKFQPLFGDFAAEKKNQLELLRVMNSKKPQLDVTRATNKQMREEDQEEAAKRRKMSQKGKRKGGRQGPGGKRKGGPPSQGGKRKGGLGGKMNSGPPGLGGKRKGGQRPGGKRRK
Sequence of UniProt Q5VTB9 (Q5VTB9 whole entry, looked up): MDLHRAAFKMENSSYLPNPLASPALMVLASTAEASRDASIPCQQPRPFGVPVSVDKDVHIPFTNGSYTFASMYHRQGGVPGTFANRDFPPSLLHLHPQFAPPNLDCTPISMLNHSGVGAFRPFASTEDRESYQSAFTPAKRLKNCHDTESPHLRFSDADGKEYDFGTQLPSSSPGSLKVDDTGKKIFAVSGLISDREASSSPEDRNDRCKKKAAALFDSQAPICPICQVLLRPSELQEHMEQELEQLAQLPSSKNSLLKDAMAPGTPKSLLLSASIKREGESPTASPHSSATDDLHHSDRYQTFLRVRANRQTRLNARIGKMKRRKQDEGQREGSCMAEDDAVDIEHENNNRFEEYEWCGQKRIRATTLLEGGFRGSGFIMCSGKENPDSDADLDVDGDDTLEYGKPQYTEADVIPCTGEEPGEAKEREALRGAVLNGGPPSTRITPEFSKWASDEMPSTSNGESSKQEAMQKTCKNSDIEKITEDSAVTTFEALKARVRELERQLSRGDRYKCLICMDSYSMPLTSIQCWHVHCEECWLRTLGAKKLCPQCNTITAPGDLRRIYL
Sequence of UniProt P52306 (P52306 whole entry, looked up): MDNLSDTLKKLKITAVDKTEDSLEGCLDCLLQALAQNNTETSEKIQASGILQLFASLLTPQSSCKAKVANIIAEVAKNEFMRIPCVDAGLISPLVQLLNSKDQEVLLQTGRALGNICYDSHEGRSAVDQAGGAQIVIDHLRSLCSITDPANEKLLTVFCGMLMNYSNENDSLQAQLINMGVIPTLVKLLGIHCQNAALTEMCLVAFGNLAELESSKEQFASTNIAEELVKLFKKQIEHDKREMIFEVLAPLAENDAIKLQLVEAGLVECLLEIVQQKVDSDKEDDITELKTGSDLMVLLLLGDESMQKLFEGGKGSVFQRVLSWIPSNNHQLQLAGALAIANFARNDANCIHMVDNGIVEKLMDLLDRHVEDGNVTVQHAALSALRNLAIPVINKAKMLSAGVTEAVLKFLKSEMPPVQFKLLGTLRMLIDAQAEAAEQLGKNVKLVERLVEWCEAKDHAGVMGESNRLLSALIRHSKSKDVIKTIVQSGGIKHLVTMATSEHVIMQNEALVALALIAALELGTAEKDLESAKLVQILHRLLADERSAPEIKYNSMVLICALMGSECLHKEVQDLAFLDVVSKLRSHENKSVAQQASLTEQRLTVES
Sequence of UniProt A1X283 (A1X283 whole entry, looked up): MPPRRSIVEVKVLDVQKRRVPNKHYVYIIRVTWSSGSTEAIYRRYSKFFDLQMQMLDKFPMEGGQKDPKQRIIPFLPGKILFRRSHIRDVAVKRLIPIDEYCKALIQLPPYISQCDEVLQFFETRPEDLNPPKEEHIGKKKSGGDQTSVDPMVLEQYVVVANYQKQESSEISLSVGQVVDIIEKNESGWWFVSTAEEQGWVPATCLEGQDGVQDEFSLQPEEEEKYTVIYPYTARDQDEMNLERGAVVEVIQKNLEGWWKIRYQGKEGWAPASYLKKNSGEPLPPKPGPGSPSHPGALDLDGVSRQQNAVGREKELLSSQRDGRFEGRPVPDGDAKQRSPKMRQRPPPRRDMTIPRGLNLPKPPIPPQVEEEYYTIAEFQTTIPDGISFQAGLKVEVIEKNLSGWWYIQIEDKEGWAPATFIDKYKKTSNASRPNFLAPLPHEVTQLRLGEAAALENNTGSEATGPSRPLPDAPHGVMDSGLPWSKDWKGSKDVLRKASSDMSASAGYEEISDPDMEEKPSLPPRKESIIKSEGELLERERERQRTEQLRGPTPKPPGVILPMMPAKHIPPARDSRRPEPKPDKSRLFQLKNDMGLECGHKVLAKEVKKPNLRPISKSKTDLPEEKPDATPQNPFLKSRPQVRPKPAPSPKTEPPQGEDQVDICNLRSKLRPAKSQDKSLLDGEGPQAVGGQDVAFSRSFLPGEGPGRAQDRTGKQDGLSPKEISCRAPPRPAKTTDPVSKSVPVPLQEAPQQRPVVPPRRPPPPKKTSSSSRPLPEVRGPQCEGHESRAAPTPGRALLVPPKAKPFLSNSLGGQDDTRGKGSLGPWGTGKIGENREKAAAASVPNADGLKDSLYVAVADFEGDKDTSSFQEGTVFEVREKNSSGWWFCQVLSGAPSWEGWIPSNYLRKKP
Sequence of UniProt A6NEQ0 (A6NEQ0 whole entry, looked up): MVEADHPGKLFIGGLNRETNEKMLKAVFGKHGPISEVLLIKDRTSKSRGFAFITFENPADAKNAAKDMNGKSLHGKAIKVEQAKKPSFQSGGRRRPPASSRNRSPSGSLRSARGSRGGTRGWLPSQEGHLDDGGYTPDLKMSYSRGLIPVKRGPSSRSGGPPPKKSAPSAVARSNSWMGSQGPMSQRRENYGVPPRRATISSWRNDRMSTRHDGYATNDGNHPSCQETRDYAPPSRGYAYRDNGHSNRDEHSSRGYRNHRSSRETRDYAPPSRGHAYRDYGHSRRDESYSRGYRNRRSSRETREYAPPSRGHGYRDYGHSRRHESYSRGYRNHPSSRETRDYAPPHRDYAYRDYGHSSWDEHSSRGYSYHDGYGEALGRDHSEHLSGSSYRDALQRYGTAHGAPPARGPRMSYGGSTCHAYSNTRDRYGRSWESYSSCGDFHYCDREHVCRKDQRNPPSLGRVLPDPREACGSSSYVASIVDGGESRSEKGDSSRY
Sequence of UniProt Q96T51 (Q96T51 whole entry, looked up): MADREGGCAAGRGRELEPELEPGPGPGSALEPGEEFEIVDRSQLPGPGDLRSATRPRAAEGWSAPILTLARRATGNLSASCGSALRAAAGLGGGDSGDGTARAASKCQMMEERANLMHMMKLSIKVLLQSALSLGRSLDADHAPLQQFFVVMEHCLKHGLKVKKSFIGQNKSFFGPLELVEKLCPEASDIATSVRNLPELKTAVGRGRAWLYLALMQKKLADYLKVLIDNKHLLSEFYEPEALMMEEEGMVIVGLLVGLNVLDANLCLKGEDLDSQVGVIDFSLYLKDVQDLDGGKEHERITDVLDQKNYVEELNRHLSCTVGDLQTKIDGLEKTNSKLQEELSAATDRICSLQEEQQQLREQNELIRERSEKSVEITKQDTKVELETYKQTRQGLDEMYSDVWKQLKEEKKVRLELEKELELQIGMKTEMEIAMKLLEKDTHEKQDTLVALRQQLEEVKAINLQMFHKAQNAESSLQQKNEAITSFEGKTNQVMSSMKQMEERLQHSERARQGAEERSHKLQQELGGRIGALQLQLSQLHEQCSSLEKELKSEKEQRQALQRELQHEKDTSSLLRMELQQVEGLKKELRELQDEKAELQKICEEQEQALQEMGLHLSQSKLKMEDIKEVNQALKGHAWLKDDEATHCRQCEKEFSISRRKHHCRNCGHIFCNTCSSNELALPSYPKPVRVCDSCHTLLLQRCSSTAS
Sequence of UniProt Q9BVS4 (Q9BVS4 whole entry, looked up): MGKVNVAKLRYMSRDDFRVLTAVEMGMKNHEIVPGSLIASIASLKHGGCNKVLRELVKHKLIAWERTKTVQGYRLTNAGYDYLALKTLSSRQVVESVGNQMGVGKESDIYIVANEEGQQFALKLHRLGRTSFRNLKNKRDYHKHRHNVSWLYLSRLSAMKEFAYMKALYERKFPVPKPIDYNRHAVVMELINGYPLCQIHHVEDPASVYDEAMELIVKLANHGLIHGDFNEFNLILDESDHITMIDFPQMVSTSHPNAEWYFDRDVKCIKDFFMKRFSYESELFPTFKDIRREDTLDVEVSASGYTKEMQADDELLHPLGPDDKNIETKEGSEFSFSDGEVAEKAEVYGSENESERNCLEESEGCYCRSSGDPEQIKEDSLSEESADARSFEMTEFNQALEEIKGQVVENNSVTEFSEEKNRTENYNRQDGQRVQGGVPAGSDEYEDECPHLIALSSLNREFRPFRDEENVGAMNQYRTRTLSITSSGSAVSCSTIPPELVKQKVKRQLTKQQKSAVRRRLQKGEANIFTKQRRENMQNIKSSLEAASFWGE

log2 fold change, inactive:
RBMY1E (UniProt A6NEQ0) -0.057
RRS1 (UniProt Q15050) 0.066
RUFY1 (UniProt Q96T51) 0.042
SART3, A0A499FI31 0.023
RSL1D1 (UniProt O76021) 0.01
RNF220 (UniProt Q5VTB9) -0.021
RIOK2 (UniProt Q9BVS4) 0.105
RPS3 (UniProt P23396) 0.063
RAD51 (UniProt Q06609) -0.127
RAD50 isoform 2 (UniProt Q92878) -0.02
RAP1GDS1 isoform 5 (UniProt P52306) -0.025
RPA1 (UniProt P27694) -0.024
SERINC1 (UniProt Q9NRX5) 0.022
SH3PXD2B (UniProt A1X283) -0.131
